Experimental data: PubChem BioAssay (NCATS)
Records with an inconclusive call do not appear. Values without a mark were called inactive. Active and inactive are the calls of the source. Calls come from the whole dose curve; as a rule, active = well fitted curve in either direction with a large enough effect (not every such curve was filed as active); inconclusive = small, poorly fitted or top-dose-only effect, or another doubt; inactive = flat fitted curve, though single readings scatter.
% is set by controls: 0 for no effect and ±100 for the full control effect.

Assay: AP1 Signaling Pathway (AID 357);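 note: ME-180 reporter cells stimulated with EGF at its EC50 level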
Settings: ME-180 (cervical carcinoma) AP-1-bla reporter, EGF-induced, beta-lactamase ratio, 5 h; at 17.2 µM (top of the series) unless noted
Procedure, shortened: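 A ratiometric CCF4 readout (405 nm excitation; 460 and 530 nm emission) quantified AP-1-driven beta-lactamase in ME-180 cells after 5 h with compound and EC50 EGF; AC50 values were derived for activators and inhibitors.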
`Cc1cc(=O)n2[nH]cnc2n1` gave an activity change, negative = inhibition of 14.3%.
Compound `CCCCCSc1nc(C)c(CC(=O)O)c(=O)[nH]1` has an activity change, negative = inhibition of -1.76%.
`O=C(NC1CCS(=O)(=O)C1)N1CCCCC1` (centres undefined) gave an activity change, negative = inhibition of -10.9%.
`O=C(Cc1cscn1)c1ccc(O)cc1O` gave an activity change, negative = inhibition of 4.71%.
Compound `CC1(c2cnc(Nc3ccccc3)s2)CCC(=O)O1` (centres undefined) has an activity change, negative = inhibition of -10.6%.
`CCCc1cc(=O)oc2c(CN3CCCC3)c(O)ccc12` gave an activity change, negative = inhibition of -13.6%.
For `c1ccc(-c2nc(NCC3CCCO3)c3ccccc3n2)nc1` (centres undefined), the activity change, negative = inhibition was -1.55%.
`Cn1ncc(N=Cc2ccccc2O)c1C(=O)Nc1ccccc1` gave an activity change, negative = inhibition of -7.55%.
For `Cc1sc(-n2c(C)ccc2C)c(C#N)c1C`, the activity change, negative = inhibition was -5.35%.
Work on `Fc1ccc(C2C3=C(Nc4ncnn42)c2ccccc2OC3c2ccncc2)cc1` (centres undefined) yielded an activity change, negative = inhibition of -29%.
`COc1ccc(C2/C(=C(/O)c3cnn(-c4ccccc4)c3C)C(=O)C(=O)N2CCN(C)C)cc1OC` (centres undefined) gave an activity change, negative = inhibition of -0.291%.
In the case of `O=C(O)CCCC(=O)N1CCN(C(c2ccccc2)c2ccccc2)CC1`, the activity change, negative = inhibition is reported as 1.43%.
`CCOC(=O)C1=C(C)N=C2SC(C)C(=O)N2C1c1cccc(F)c1` (centres undefined) showed an activity change, negative = inhibition of -17.6%.
`COc1cccc(C2=CC(c3ccccc3)n3nnnc3N2)c1` (centres undefined) gave an activity change, negative = inhibition of -3.96%.
Work on `CN(C)CCCN(CCCNC(=O)/C=N/O)Cc1ccccc1` yielded an activity change, negative = inhibition of -5.3%.
Work on `O=C(O)c1ccnc(C(=O)O)c1` yielded an activity change, negative = inhibition of 8.01%.
`CN1CCc2c(C#N)c(N3CCCCC3)nc(N3CCOCC3)c2C1` showed an activity change, negative = inhibition of 1.28%.
`CC(=O)OCC(=O)[C@@]1(O)CC[C@H]2[C@@H]3CCC4=CC(=O)C=C[C@]4(C)[C@@]3(Cl)[C@@H](Cl)C[C@@]21C` showed an activity change, negative = inhibition of 11.8%.
In the case of `CCOc1ccc(C2C(C(=O)c3ccc(C)o3)=C(O)C(=O)N2CCN2CCOCC2)cc1OC` (centres undefined), the activity change, negative = inhibition is reported as 0.475%.
Compound `CCCOc1ccc(-c2nnc(N)s2)cc1` has an activity change, negative = inhibition of 9.15%.
In the case of `Cn1cc(Cl)nc1C(O)c1ccccc1` (centres undefined), the activity change, negative = inhibition is reported as 2.37%.
`Cc1cc(C)nc(N(C#N)CC(=O)N(c2ccccc2)C(C)C)n1` showed an activity change, negative = inhibition of -11%.
For `CCCC(=O)N1CCN(c2nc(CC(C)C)c3c(c2C#N)CCC3)CC1`, the activity change, negative = inhibition was -11.7%.
With `COCCNC(=O)C(C#N)c1nc2ccccc2nc1N1CCN(Cc2ccc3c(c2)OCO3)CC1` (centres undefined) the activity change, negative = inhibition was -20.2%.
In the case of `CC1(C)Cc2nc(N)c(C(=O)NCCO)cc2CO1`, the activity change, negative = inhibition is reported as 8.22%.
Compound `COC(=O)c1ccccc1OCc1cccc(C)n1` has an activity change, negative = inhibition of -1.62%.
In the case of `Cc1cccc(C)c1N1C(=O)C2ON(c3ccccc3)C(c3ccncc3)C2C1=O` (centres undefined), the activity change, negative = inhibition is reported as 1.5%.
Compound `CC(=O)/C=C(\C)NCCNc1c(F)c(F)c(CO)c(F)c1F` has an activity change, negative = inhibition of -4.08%.
`CCOC(=O)C1=C(C)OC(N)=C(C#N)C1c1cc2ccccc2nc1N1CCCCC1` (centres undefined) showed an activity change, negative = inhibition of -11.2%.
In the case of `O=C(c1nsnc1-c1ccccc1O)N1CCCCC1`, the activity change, negative = inhibition is reported as 12.2%.
Compound `Cc1ccc2[nH]c3c(c2c1)CN(C(=O)CN1CCN(c2ccccn2)CC1)CC3` has an activity change, negative = inhibition of -13.5%.
Compound `CCC(=O)Nc1ccc(-c2nnc(-c3ccccc3)o2)cc1` has an activity change, negative = inhibition of 0.816%.
`CCn1nnc(C(=O)O)c1C(=O)O` gave an activity change, negative = inhibition of 3.44%.
In the case of `COc1ccc(C(=O)Cn2c(N3CCCCC3)nc3c2c(=O)n(C)c(=O)n3C)cc1OC`, the activity change, negative = inhibition is reported as 14.7%.
With `CCOC(=O)C(Oc1ccc(=O)[nH]n1)C(C)=O` (centres undefined) the activity change, negative = inhibition was 3.6%.
For `Cc1ccc(/C=c2\sc3n(c2=O)CN(c2ccc(Br)cc2)CN=3)o1`, the activity change, negative = inhibition was 25.9%.
In the case of `COc1ccc(-c2nc3n(n2)C(=O)CC(c2ccco2)S3)cc1` (centres undefined), the activity change, negative = inhibition is reported as -9.14%.
With `CC(=O)c1c(C)c2c(n1CCN(C)C)CCCC2` the activity change, negative = inhibition was 123% [activator] (active).
`CC(C)CC(C(=O)O)C(C)CC(=O)Nc1ccn(-c2ccccc2)n1` (centres undefined) showed an activity change, negative = inhibition of -9.05%.
